Source: PubChem BioAssay (National Center for Advancing Translational Sciences (NCATS))
Pf growth 48h – Primary qHTS for delayed death inhibitors of the malarial parasite plastid, 48 hour incubation; P. falciparum luciferase growth in erythrocytes, 48 h; Potency, µM (highest dose often 28.7 µM), inactives show at the highest dose activity change, negative = inhibition, actives largely listed as inhibitors; hit rate 5.9% among 310,000; AID 504832, 2011; further: potency means the concentration at half of the fitted maximal effect
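Erythrocytes infected with P. falciparum carrying an integrated firefly luciferase reporter (2% hematocrit, 0.1% parasitemia final) were exposed to compounds in RPMI 1640 with 0.5% Albumax at 37 C, 5% CO2. Growth inhibition was scored as reduced luminescence.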
Pf growth 96h – Primary qHTS for delayed death inhibitors of the malarial parasite plastid, 96 hour incubation | P. falciparum luciferase reporter growth, 96 h | AID 504834, 2011 | Potency, µM (doses to about 28.7 µM), inactives show at the top dose activity change, negative = inhibition, most hits filed as inhibitors | hit rate 6.9% among 320,000; further: potency means the concentration at half of the fitted maximal effect
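Parasite growth measured via integrated firefly luciferase reporter in P. falciparum. Infected erythrocytes at 2% hematocrit, 0.05% parasitemia final were treated 96 hours at 37 C under 5% CO2, and luminescence was read.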
HCMV inh – qHTS Assay for inhibitors of the human cytomegalovirus (HCMV) | hit rate 4.5% among 410,000 | HFF cells, HCMV-luciferase reporter, 72 h; hits give low values | activity change, negative = inhibition, % at 57.5 µM; in the data active means activity change below about -60%; inconclusive means no clear call, values can overlap the other calls; inactive means above about -39%
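Steps: HFFs plated, 16 h 37C; compounds added; HCMV-luciferase added to MOI 1 PFU/cell; 72 h 37C; OneGlo reagent, 5 min room temperature; luminescence read, normalized to controls.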
FBPA Giardia inh – qHTS Assay for Inhibitors of Fructose-1,6-bisphosphate Aldolase from Giardia Lamblia. purified Giardia FBPA. Potency, µM (doses to about 59.6 µM), for inactives: at the highest dose activity, negative = inhibition, usual class: inhibitors. A8B2U2. hit rate 0.71% among 290,000; further: potency means the concentration at half of the fitted maximal effect; nearly all actives have a fitted effect of over 55% in size
Target sequence (A8B2U2 whole entry, looked up): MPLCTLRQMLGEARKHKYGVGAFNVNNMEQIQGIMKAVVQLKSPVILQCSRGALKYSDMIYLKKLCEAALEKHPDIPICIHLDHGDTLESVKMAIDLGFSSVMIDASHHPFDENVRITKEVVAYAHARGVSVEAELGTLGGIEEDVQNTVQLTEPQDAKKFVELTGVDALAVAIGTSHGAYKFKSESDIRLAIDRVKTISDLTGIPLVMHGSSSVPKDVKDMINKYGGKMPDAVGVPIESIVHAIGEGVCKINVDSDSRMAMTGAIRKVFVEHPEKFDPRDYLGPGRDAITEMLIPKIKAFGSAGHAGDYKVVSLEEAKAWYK
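40 nM FBPA preincubated 10 min at RT with compound (up to 57.5 uM final), then substrate plus GAPDH/TPI/NAD/arsenate coupling and diaphorase/resazurin added. Fluorescence read after 20 min at RT, 525/598 nm.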
Sm TGR inh – qHTS Assay for the Inhibitors of Schistosoma Mansoni Peroxiredoxins; AID 485364, 2010; purified TGR, DTNB reduction, TNB absorbance 405 nm; Potency, µM (doses to about 114 µM), for the others: top-dose activity change, negative = inhibition, hits mostly inhibitors; Schistosoma mansoni thioredoxin glutathione reductase (TGR), Q962Y6; hit rate 3% among 360,000; further: potency means the concentration at half of the fitted maximal effect; nearly all actives have a fitted effect of over 60% in size
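Kinetic colorimetric format: TGR-catalysed, NADPH-driven DTNB reduction monitored via TNB absorbance. Enzyme dispensed at 20 nM; compound exposure 15 min at room temperature before reaction start.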
* = called active by the depositor; i = inactive; u = inconclusive; x = no result shown; [ ] = dose if it differs, or a comment. Most compounds without a hit are left out; they make up all but 14% or so of the library. Unless noted, the call rests on the fitted dose curve; in most records, active means well fitted curve in the direction sought with a large enough effect; inconclusive means small, poorly fitted or top-dose-only effect, or another doubt; inactive means no such curve, though single readings can be large; an effect the other way counts as inactive or inconclusive. On the % scale 0 is the no-effect control and ±100 the full control effect.

SMILES | Pf growth 48h | Pf growth 96h | HCMV inh | FBPA Giardia inh | Sm TGR inh
N/C(=N\OC(=O)C(c1ccccc1)c1ccccc1)c1ccccn1 | 13µM* | 15% | 65 | 0% | 2%
Cc1ccc(C(c2sc3nc(-c4ccco4)nn3c2O)N2CCCC2)cc1 (centres undefined) | x | x | 1 | x | -2%
O=C(CCNS(=O)(=O)c1ccc2[nH]c(=O)oc2c1)NCc1ccc(F)cc1 | 15% | 20% | -19 | x | 0%
CCCn1c(=O)c(C(=O)NCCc2ccc(OC)c(OC)c2)c(O)c2ccccc21 | u | 0% | 11 | 0% | 13%
O=C(CSc1nnc(-c2cccnc2)n1Cc1ccco1)N1c2ccccc2Sc2ccccc21 | u | u | 31 | -2% | 25µM*
CCOc1ccc(NC(=O)C(c2ccccn2)N(C(=O)CCl)c2ccc(OCC)cc2)cc1 (centres undefined) | -82% | 5% | x | u | 45µM*
CCOC(=O)c1c(NC(=O)COc2ccc(F)cc2)sc2c1CCC(C)C2 (centres undefined) | x | x | 0 | x | 1%
O=C(CNc1ccc(C(F)(F)F)cc1)Nc1cccc(S(=O)(=O)N2CCCC2)c1 | u | u | 95 | x | 5%
O=C1C=C(NCc2ccccc2)CCC1 | -1% | 31% | -13 | 3% | -3%
COc1cc(C(=O)N2CCN(c3ccccn3)CC2)cc(OC)c1OC | 14% | u | -19 | 6% | 17%
CCC(=O)N1CCc2cc(S(=O)(=O)NC(C(=O)N3CCN(c4ccc(F)cc4)CC3)C(C)C)ccc21 (centres undefined) | u | -2% | -27 | 26% | -14%
CN(C)S(=O)(=O)c1ccc(Cl)c(NC(=O)COC(=O)/C=C/c2ccc3ccccc3n2)c1 | -4% | -3% | 56 | x | -1%
O=C1CCCC2=C1C1O[C@](CCCCN3C(=O)c4ccccc4C3=O)(Cc3ccccc31)O2 | u | u | x | -10%[12.9 µM] | -8%[22.9 µM]
COCC(=O)N1CCC(n2nccc2NC(=O)CCOc2ccccc2)CC1 | -2% | 12µM* | 55 | x | -1%
COc1ccc(CCC2(C)OCC(CCCCO)O2)cc1 (centres undefined) | x | x | -9 | x | x
CC/C(=N\N1CCCCCC1)c1c(O)n(-c2ccc(C)cc2)c(=O)[nH]c1=O | u | 2.1µM* | -19 | -1% | 2%
COc1ccccc1NC(=O)C(C)OC(=O)C1CCC(C(C)(C)C)CC1 (centres undefined) | 2.9µM* | 15µM* | -3 | x | 0%
CCOC(=O)C1(CCc2ccccc2)CCN(Cc2cccc3c2OCO3)CC1 | u | i | u | -1% | -2%
CCOc1ccc(C(c2c(NC(=O)c3ccco3)sc(C)c2C)N2CCOCC2)cc1 (centres undefined) | 5.2µM* | 13µM* | -5 | x | -29%
COc1cc(CNC(=O)c2ccc3c(c2)c(C)c(C)n3Cc2cccc(C)c2)cc(OC)c1OC | x | x | -87* | x | -8%
CCOc1ccc2oc(C(=O)N3CCN(c4ccccn4)CC3)c(C)c2c1 | -15% | 13µM* | -6 | x | -10%
Cc1ccccc1OCC(=O)Nc1nnc(COc2ccccc2)s1 | x | x | -79* | x | x
Cc1cc2oc(=O)cc(CN3CCN(S(=O)(=O)/C=C/c4ccccc4)CC3)c2cc1C | 10µM* | u | -38 | -2% | 7%
CCCCn1c(N)c(N(CCOC)C(=O)CSc2ccccc2C)c(=O)[nH]c1=O | u | u | 1 | x | 3%
CCCc1cc(C(=O)Nc2cc(Cl)ccc2O)no1 | u | u | 89 | 8% | 0%
CCN(CC)CCOCCOC(=O)C(CC)(CC)c1ccccc1 (tested in a mixture with another compound) | 19µM* | 6.7µM* | x | x | x
CC(C)CC(=O)Nc1nc2c(s1)CC(C(C)(C)C)CC2 (centres undefined) | x | x | 30 | x | 2%
CCOc1ccccc1CNC(=O)C1CCCN(c2nc3ccccc3o2)C1 (centres undefined) | 12% | 3.7µM* | x | 7% | 5%
